# In the library only some 0.81% were active in any assay of this set; here they are far more common.
# NCOA1 inh = SRC1 coactivator transcriptional activity inhibitors, primary screen, cell-based, luminescence. Nuclear receptor coactivator 1 (Homo sapiens), Q15788. inhibition, % at 3.6 µM. HEK293 GAL4-SRC1 luciferase reporter. actives 0.12% (n = 360,000);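 active = inhibition above the campaign mean plus 3 SD, with each screening campaign given its own cutoff, cut at about 60% in these data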;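 note: 0% = DMSO treated cells and 100% = gossypol at 36 µM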
# SRC3 inh = SRC3 coactivator transcriptional activity inhibitors, primary screen, cell-based, luminescence; inhibition, % at 3.6 µM; AID 588352, 2011; HEK293 GAL4-SRC3 luciferase reporter; actives 0.17% (n = 360,000);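 active = inhibition above a per-campaign cutoff, the mean of all compounds plus 3 SD, cut at about 60% in these data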;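 note: 0% = DMSO-treated cells and 100% = gossypol-treated cells at 36 µM; higher means less SRC3-driven luciferase light from the GAL4 reporter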
# NR5A2 inv ag = LRH-1 (NR5A2) inverse agonists, primary screen, cell-based, luminescence, HEK293T, StAR-luciferase reporter. LRH-1 transfected, 24 h. inhibition, % at 3.6 µM. Nuclear receptor subfamily 5 group A member 2 (Homo sapiens), O00482. actives 0.13% (n = 360,000);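 active = inhibition above the mean inhibition of all tested compounds plus 3 SD, cut at about 73% in these data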;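 note: 0% = DMSO wells and 100% = reporter-only cells lacking LRH-1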
# Target sequence (O00482 whole entry, looked up): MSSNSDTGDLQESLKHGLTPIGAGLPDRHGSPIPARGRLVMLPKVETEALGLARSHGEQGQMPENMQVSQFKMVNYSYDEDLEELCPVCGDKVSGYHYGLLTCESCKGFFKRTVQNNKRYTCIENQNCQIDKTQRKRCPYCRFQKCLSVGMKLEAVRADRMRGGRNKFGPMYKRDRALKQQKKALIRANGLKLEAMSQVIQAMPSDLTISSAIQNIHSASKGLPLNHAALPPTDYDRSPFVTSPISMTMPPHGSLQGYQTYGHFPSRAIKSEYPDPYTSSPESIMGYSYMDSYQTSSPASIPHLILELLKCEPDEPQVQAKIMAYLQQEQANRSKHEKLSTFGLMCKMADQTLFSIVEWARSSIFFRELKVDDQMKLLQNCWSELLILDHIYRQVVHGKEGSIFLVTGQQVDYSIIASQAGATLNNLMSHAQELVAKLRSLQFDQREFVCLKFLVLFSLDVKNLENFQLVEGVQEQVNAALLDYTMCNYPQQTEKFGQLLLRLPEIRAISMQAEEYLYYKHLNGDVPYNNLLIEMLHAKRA
# NCOA2 inhibitor = inhibition of GAL4-SRC2 driven luciferase reporter, primary screen, SRC2 inhibitor project, cell-based, luminescence. HEK293 GAL4-SRC2 luciferase reporter. inhibition, % at 9 µM. actives 0.17% (n = 370,000). AID 651957, 2012;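 active = inhibition above the mean inhibition of all tested compounds plus 3 SD, set per campaign, cut at about 52% in these data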;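 note: 0% = DMSO treated cells and 100% = cells given Gossypol at 36 µM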
# NR2F2 inh = NR2F2 transcriptional activity inhibitors, primary screen, cell-based, luciferase reporter, HEK293T, luminescence. actives 0.7% (n = 370,000). HEK293T NGFI-A luciferase reporter. AID 686940, 2013. inhibition, % at 8.6 µM;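 active = inhibition above a per-plate cutoff, mean inhibition of test wells between control levels plus 3 SD, cut at about 38% in these data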;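 note: cells cotransfected with COUP-TFII expression vector driving the NGFI-A reporter; 0% = median of COUP-TF2 test wells and 100% = reporter-only cells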
# Starred values were filed as active, the others as inactive; . = not tested or not shown.
SMILES,NCOA1 inh,SRC3 inh,NR5A2 inv ag,NCOA2 inhibitor,NR2F2 inh
N#CC(C#N)=Cc1ccc(O)c(O)c1,5,5,-11,-30,-16
CN1CN(c2ccccc2)C2(CCN(CCCSc3ccccc3NC(=O)/C=C/c3ccccc3)CC2)C1=O,3,14,4,-24,39*
O=[N+]([O-])c1cccc(CN2CCN(Cc3ccc(Br)cc3)CC2)c1,-5,4,35,9,22
CCCCn1nnnc1C(c1cccs1)N1CCC2(CC1)C(=O)NCN2c1ccccc1 (stereo unspecified),4,-11,3,-1,-6
COC1=CC(=O)[C@]2(C=C1OC)OC[C@@H]1Oc3c(ccc4c3C=CC(C)(C)O4)C(=O)[C@@H]12,.,.,.,1,73*
CC(C)(C)c1cc(C=C(C#N)C#N)cc(C(C)(C)C)c1O,61,81*,76*,-3,2
CCOc1ccc(-c2c(C)n(-c3ccc(OCC)cc3)c3[n+]2CCCCC3)cc1,74*,82*,88*,33,90*
C=CCn1c(O)c(C=NC2CCN(Cc3ccccc3)CC2)c(=O)[nH]c1=O,12,17,-10,10,-3
COc1ccc(-n2nnnc2C(c2cccc3ccccc23)N2CCC3(CC2)C(=O)NCN3c2ccccc2)cc1 (stereo unspecified),31,23,-17,-26,7
CCCCCc1nc2c(c(=O)c3ccccc3n2C)c(=O)n1C1CCCCCC1,9,-2,-6,-14,10
COc1ccc2c(c1)/C(=C/c1cnc[nH]1)C(=O)N2,25,29,82*,-4,-14
Cc1c2ccncc2c(C)c2c1[nH]c1ccccc12,64*,60,65,.,.
O=S(=O)(c1ccc2ccccc2c1)N1Cc2cc(Br)ccc2-n2nncc2C1,.,.,.,-9,-7
CC(=O)OCC12CC(OC(=O)CC(C)C)C(C)=CC1OC1C(O)C(OC(C)=O)C2(C)C12CO2 (stereo unspecified),95*,95*,98*,77*,92*
CCOc1ccc(-n2c(-c3ccoc3)nc3ccccc3c2=O)cc1,13,11,3,7,6
CCOC(=O)[C@]12Cc3cc(Cl)ccc3[C@H]1N(C1CCCCC1)C(=O)c1ccccc12,.,.,85*,.,.
Cc1ccc(-c2cc(-c3ccc(C)cc3)[n+](-c3ccccc3)c(-c3ccc(C)cc3)c2)cc1,65*,79*,93*,.,.
COC(=O)[C@H]1C[C@@]2(C)c3ccccc3N[C@H]2N1,.,.,.,-8,-4
Cc1nc2cc(-c3ccc(Cl)cc3)nn2c(C)c1CCC(=O)N1CCC2(CC1)OCCO2,-4,17,-3,56*,-9
CC(=O)OC1C(O)C2=C3C4(C)C1C(C)(C)C(=O)CC4C3(O)C(OC(C)=O)C1(CC1C)C2=O (stereo unspecified),.,.,13,6,-6
Oc1ccc2c3c1O[C@H]1c4[nH]c5c(c4CC4(O)C(C2)N(CC2CC2)CCC314)CC1(O)[C@H]2Cc3ccc(O)c4c3[C@@]1(CCN2CC1CC1)C5O4 (stereo partly specified),.,.,.,4,-2
C[C@H]1O[C@@H](OC2CC[C@]3(C=O)[C@H]4CC[C@]5(C)[C@@H](C6=CC(=O)OC6)CC[C@]5(O)[C@@H]4CC[C@]3(O)C2)CC2OC(C)(C)OC21 (stereo partly specified),81*,86*,99*,60*,75*
CC12CC[C@H]3[C@@H](CCC4(O)C[C@H](O)CCC34/C=N/NC(=O)c3ccccc3Cl)C1(O)CCC2C1=CC(=O)OC1 (stereo partly specified),8,11,-1,-19,7
c1cc(OCCN2CC2)ccn1,-8,-25,4,13,-21
CC1=CC(O)C(O)C2(C)C1CC1OC(=O)C(O)C3C(C)C(O)C4(O)OCC13C42 (stereo unspecified),-1,-7,24,.,.
SMILES,NCOA1 inh,SRC3 inh,NR5A2 inv ag,NCOA2 inhibitor,NR2F2 inh
COC(=O)[C@]12OC[C@]34C([C@@H](O)[C@@H]1O)[C@]1(C)CC(=O)C(O)=C(C)[C@@H]1C[C@H]3OC(=O)[C@H](O)[C@@H]24 (stereo partly specified),81*,69*,99*,61*,76*
O=C(NCCN1CCC2(CC1)C(=O)NCN2c1ccccc1)c1ccc(F)c(F)c1,.,.,.,-12,13
CCOC(=O)[C@]12Cc3cc(Cl)ccc3[C@H]1N(C)C(=O)c1ccccc12,.,.,-46,3,5
COC(=O)C[C@]1(C(=O)OC)CN(C#N)N(c2ccc(Cl)cc2)C12c1ccccc1-c1ccccc12,2,67*,45,91*,102*
C[C@@H]1O[C@@H](O[C@H]2C[C@@H](O)[C@]3(CO)[C@H]4[C@H](O)C[C@]5(C)[C@@H](C6=CC(=O)OC6)CC[C@]5(O)[C@@H]4CC[C@]3(O)C2)[C@H](O)[C@H](O)[C@H]1O,88*,93*,103*,.,.
CCOC(=O)C1=C(C(=O)OCC)C2(c3ccccc3)c3ccccc3C1(C)N2C (stereo unspecified),.,.,.,-11,7
Cc1ccc(-c2cc(-c3ccc(C)cc3)[n+](-c3ccc(C(=O)[O-])cc3)c(-c3ccc(C)cc3)c2)cc1,-9,5,1,-7,7
CCOC(=O)[C@]12Cc3cc(Cl)ccc3[C@H]1N(CC(=O)OC)C(=O)c1ccccc12,.,.,57,.,.
Cn1ncnc2c(=O)n(C)c(=O)nc1-2,88*,91*,100*,.,.
CCOC(=O)CC[C@@H]1CC[C@]2(CCCN(Cc3ccncc3)C2)O1,.,.,.,14,13
O=c1[nH]c(=O)n(CCC2=CCCCC2)c(O)c1C=NC1CCN(Cc2ccccc2)CC1,11,35,23,26,52*
C[C@H]1[C@H](OC(=O)CCC(=O)NCc2ccc(C(=O)O)cc2)O[C@@H]2O[C@@]3(C)CC[C@H]4[C@H](C)CC[C@@H]1C24OO3,62*,72*,89*,.,.
O=C1/C(=C/c2ccccc2)C[C@@]2(O)[C@H]3Cc4ccc(O)c5c4[C@@]2(CCN3CC2CC2)C1O5 (stereo partly specified),86*,83*,84*,.,.
CCC(=O)[C@@H](C)[C@@H](O)[C@H](C)C[C@@H](C)C1OC(=O)C[C@@]2(O)CC=C(C)C(O2)C(C)=CCCC[C@H](O[C@H]2C[C@@H](OC(N)=O)[C@H](O)[C@@H](C)O2)C=C[C@H](C)C[C@H]1C (stereo partly specified),.,.,85*,.,.

# Screens deposited in PubChem BioAssay by The Scripps Research Institute Molecular Screening Center.
